Experiment in all cases: DAPPL (digital affinity profiling via proximity ligation, sequencing); 10 mM Tris-HCl pH 7.5, 50 mM NaCl, 1 mM DTT, 4% glycerol, room temperature, 30 min; GST-TFs on glutathione beads, 16-mer random dsDNA library, 0.1% formaldehyde crosslink after washing; high values mean tight binding
The target of one experiment is T1, FLI1 (Homo sapiens, UniProt Q01543 1-452).
T1 sequence: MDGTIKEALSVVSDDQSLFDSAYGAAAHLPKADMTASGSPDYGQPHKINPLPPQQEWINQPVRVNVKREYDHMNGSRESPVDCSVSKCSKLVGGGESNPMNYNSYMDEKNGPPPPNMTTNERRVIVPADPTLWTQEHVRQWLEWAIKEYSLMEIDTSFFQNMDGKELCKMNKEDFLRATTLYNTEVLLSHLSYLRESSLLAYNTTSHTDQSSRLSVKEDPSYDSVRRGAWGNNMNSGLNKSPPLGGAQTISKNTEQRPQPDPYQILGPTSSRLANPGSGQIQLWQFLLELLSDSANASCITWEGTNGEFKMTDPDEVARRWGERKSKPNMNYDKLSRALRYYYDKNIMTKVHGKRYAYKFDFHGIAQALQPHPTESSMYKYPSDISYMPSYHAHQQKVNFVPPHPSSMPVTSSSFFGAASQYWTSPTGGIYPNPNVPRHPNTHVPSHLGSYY
The following applies: protein: recombinant; tags: N-terminal GST; dsDNA, one strand shown. In outline: (§1)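 Yeast served to express human transcription factors as GST fusions, which were then captured on glutathione beads and labelled with DNA barcodes. Pooled with a tag-only sample, they were incubated with 200 nmole of a 16-mer random double-stranded DNA library for 30 min at room temperature in Tris/NaCl/DTT/glycerol buffer, washed, crosslinked with 0.1% formaldehyde, ligated by proximity, amplified by PCR and sequenced. Dividing each hexamer's read frequency for a factor by its frequency for the tag-only sample gives the binding signal.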

The next experiment deals with T2, ELK1 (Homo sapiens, UniProt P19419 1-428).
T2 sequence: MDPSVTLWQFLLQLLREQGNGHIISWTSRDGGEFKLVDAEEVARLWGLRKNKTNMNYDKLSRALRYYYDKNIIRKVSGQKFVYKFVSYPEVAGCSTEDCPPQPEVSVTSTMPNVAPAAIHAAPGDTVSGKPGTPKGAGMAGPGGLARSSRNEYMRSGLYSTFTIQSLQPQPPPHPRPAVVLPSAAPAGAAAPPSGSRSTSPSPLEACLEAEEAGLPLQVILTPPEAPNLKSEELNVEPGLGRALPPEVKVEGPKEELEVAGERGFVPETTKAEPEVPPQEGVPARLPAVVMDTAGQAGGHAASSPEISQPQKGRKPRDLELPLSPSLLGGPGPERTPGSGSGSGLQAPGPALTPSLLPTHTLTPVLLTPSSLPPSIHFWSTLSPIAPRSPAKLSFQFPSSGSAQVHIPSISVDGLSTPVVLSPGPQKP
The following applies: protein: recombinant; tags: N-terminal GST; dsDNA, one strand shown. In a few lines:
as §1

For the next experiment, the target named is T3, GABPA (Homo sapiens, UniProt Q06546 1-454).
T3 sequence: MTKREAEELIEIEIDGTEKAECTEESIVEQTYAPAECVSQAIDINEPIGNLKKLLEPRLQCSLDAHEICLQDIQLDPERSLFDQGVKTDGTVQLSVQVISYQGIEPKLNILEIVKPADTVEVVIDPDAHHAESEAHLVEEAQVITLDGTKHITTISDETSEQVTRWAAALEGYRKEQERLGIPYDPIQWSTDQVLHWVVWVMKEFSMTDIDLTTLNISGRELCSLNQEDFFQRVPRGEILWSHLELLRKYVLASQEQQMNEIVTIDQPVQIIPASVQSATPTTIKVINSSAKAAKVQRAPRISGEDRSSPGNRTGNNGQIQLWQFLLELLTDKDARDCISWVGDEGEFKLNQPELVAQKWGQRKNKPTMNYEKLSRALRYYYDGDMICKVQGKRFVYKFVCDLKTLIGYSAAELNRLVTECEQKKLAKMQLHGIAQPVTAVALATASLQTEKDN
The settings on record: protein: recombinant; tags: N-terminal GST; dsDNA, one strand shown. In outline: as §1

Another experiment has as its target T4, ERG (Homo sapiens, UniProt P11308 1-479).
T4 sequence: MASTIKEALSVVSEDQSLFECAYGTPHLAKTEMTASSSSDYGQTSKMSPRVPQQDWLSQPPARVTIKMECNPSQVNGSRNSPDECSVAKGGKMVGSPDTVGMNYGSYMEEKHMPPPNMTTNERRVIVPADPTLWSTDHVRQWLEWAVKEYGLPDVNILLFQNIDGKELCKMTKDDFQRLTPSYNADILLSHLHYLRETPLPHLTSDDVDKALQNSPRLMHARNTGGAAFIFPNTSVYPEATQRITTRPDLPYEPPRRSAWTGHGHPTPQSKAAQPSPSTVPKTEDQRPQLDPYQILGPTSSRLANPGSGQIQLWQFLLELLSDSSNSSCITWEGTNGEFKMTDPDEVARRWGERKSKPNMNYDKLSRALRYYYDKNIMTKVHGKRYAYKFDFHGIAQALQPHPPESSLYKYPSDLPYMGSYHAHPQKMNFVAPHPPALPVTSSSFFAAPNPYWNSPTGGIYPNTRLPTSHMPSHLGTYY
The following applies: protein: recombinant; tags: N-terminal GST; dsDNA, one strand shown. In a few lines:
as §1

The target in another experiment is ELF1 (Homo sapiens, UniProt P32519 1-619). The following applies: protein: recombinant; tags: N-terminal GST; dsDNA, one strand shown. In outline: as §1
Another experiment concerns the target T5, EHF (Homo sapiens, UniProt Q9NZC4 1-300).
T5 sequence: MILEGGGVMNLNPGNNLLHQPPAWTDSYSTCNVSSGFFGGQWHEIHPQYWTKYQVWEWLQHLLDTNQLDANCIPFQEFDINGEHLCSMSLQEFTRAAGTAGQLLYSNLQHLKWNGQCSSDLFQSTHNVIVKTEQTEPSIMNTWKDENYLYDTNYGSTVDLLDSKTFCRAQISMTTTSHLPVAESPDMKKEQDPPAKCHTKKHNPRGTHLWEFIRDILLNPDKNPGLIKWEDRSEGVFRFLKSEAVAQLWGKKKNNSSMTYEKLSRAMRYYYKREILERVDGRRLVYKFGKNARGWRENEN
The settings on record: protein: recombinant; tags: N-terminal GST; dsDNA, one strand shown. In a few lines:
as §1

The target of the next experiment is SPI1 (Homo sapiens, UniProt P17947 1-270). The following applies: protein: recombinant; tags: N-terminal GST; dsDNA, one strand shown. In outline:
as §1

In another experiment the target is SPIB (Homo sapiens, UniProt Q01892 1-262). The following applies: protein: recombinant; tags: N-terminal GST; dsDNA, one strand shown. In outline: as §1
In another experiment the target is T6, ELK3 (Homo sapiens, UniProt P41970 1-407).
T6 sequence: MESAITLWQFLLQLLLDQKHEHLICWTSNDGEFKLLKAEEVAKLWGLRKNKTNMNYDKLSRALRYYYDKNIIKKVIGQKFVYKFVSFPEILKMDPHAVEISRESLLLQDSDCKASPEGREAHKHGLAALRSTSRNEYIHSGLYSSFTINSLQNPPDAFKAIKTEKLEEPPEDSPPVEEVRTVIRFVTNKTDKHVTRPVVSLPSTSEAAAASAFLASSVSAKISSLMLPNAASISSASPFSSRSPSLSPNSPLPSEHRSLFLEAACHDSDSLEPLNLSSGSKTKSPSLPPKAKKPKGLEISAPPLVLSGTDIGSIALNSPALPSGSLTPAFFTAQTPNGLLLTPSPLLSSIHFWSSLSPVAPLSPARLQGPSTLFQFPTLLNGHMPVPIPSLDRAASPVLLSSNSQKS
The following applies: protein: recombinant; tags: N-terminal GST; dsDNA, one strand shown. In a few lines: as §1

Another experiment deals with T7, FEV (Homo sapiens, UniProt Q99581 1-238).
T7 sequence: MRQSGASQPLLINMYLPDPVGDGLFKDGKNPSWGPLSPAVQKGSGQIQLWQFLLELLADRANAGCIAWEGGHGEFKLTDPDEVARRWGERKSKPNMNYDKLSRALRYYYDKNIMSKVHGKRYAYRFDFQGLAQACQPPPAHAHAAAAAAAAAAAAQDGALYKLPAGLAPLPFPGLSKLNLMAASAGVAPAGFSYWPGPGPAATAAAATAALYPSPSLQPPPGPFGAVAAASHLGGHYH
The following applies: protein: recombinant; tags: N-terminal GST; dsDNA, one strand shown. In outline: as §1

The target of another experiment is ETV5 (Homo sapiens, UniProt P41161 1-510). The settings on record: protein: recombinant; tags: N-terminal GST; dsDNA, one strand shown. In a few lines: as §1
The next experiment addresses HSF1 (Homo sapiens, UniProt Q00613 1-529). The following applies: protein: recombinant; tags: N-terminal GST; chain copies: 3; dsDNA, one strand shown. In outline: as §1
The next experiment concerns the target T8, SPIC (Homo sapiens, UniProt Q8N5J4 1-248).
T8 sequence: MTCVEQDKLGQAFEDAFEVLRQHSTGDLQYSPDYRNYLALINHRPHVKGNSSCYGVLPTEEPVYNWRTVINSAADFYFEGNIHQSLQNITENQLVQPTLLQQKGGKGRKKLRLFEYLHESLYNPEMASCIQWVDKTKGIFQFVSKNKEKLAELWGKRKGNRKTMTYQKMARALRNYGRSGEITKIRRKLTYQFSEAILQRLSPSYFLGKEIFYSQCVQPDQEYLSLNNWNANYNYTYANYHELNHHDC
The following applies: protein: recombinant; tags: N-terminal GST; dsDNA, one strand shown. In a few lines: as §1

In the next experiment the target is ELF4 (Homo sapiens, UniProt Q99607 1-663). The following applies: protein: recombinant; tags: N-terminal GST; dsDNA, one strand shown. In a few lines:
as §1

The next experiment deals with T9, ELK4 (Homo sapiens, UniProt P28324-2 1-405).
T9 sequence: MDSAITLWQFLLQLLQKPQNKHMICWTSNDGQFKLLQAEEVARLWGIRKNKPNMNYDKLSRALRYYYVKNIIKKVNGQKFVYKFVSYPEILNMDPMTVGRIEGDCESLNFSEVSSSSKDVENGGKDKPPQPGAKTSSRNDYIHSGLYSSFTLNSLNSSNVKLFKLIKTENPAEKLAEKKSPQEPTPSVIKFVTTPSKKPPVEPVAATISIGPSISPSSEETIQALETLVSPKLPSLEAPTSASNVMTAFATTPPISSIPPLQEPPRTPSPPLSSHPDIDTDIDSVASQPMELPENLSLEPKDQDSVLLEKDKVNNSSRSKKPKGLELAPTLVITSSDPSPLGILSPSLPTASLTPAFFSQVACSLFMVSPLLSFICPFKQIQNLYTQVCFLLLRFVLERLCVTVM
The settings on record: protein: recombinant; tags: N-terminal GST; dsDNA, one strand shown. In outline:
as §1

The next experiment has as its target T10, ELF3 (Homo sapiens, UniProt P78545 1-371).
T10 sequence: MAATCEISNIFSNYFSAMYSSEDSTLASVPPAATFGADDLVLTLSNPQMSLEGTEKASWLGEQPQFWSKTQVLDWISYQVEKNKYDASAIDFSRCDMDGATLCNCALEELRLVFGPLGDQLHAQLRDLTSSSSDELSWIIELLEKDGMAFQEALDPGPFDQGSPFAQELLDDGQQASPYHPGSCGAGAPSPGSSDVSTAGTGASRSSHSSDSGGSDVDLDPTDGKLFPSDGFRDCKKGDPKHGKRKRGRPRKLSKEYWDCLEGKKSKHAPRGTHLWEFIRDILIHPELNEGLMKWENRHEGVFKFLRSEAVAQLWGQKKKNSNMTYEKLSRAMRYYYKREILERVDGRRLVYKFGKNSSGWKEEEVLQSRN
The settings on record: protein: recombinant; tags: N-terminal GST; dsDNA, one strand shown. In outline:
as §1

In the next experiment the target is CRX (Homo sapiens, UniProt O43186 1-299). The settings on record: protein: recombinant; tags: N-terminal GST; dsDNA, one strand shown. In a few lines: as §1
For the next experiment, the target named is ETV1 (Homo sapiens, UniProt P50549 1-477). The settings on record: protein: recombinant; tags: N-terminal GST; dsDNA, one strand shown. In outline: as §1
ETV1, sequence (P50549 whole entry): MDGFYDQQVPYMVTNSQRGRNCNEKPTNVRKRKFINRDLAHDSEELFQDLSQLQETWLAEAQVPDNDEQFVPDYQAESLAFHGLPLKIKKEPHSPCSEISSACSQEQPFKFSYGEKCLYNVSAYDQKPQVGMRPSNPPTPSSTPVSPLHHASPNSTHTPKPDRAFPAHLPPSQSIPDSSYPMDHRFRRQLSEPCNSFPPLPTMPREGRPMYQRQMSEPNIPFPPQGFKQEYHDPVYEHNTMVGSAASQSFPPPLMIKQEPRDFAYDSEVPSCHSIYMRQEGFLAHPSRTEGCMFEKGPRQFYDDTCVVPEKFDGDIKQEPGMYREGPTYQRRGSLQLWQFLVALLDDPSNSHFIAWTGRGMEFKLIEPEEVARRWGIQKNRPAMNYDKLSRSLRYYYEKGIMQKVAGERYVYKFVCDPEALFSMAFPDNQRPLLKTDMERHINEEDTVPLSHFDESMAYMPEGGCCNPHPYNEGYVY

ETV5, sequence (P41161 whole entry): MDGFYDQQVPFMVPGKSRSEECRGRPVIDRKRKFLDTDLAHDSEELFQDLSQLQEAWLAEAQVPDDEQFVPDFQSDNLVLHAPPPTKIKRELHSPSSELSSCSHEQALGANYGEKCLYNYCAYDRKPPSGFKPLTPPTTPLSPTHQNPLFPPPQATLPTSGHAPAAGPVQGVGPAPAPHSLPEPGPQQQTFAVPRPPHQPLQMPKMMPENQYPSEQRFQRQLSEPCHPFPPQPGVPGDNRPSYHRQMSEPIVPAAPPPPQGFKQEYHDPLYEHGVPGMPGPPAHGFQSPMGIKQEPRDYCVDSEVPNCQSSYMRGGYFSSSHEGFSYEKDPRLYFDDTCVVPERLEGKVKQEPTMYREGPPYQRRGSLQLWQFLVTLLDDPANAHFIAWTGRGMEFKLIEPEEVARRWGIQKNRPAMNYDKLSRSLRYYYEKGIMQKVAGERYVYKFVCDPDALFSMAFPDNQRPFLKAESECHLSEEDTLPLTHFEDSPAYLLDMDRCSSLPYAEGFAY
CRX, sequence (O43186 whole entry): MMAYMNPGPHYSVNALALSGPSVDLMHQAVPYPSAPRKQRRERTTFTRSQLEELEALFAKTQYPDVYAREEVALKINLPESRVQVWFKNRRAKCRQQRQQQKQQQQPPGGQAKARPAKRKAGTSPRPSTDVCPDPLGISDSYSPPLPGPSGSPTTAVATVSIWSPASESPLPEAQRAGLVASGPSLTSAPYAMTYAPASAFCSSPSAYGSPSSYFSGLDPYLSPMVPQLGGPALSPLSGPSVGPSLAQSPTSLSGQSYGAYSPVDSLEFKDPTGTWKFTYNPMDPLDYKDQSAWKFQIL
HSF1, sequence (Q00613 whole entry): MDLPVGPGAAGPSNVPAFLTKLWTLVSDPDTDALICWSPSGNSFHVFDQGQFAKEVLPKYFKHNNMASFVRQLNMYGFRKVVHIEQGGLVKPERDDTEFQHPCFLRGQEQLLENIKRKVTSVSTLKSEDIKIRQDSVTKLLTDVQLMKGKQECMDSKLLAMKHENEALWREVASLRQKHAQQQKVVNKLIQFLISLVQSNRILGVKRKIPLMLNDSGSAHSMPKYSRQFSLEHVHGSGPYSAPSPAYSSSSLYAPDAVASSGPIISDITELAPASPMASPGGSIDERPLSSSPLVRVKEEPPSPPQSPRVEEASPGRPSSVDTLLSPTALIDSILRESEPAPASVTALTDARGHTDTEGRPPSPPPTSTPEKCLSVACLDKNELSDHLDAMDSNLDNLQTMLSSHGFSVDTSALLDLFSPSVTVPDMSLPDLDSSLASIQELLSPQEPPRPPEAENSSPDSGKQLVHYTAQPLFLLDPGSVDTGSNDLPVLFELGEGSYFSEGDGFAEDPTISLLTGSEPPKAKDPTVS
SPIB, sequence (Q01892 whole entry): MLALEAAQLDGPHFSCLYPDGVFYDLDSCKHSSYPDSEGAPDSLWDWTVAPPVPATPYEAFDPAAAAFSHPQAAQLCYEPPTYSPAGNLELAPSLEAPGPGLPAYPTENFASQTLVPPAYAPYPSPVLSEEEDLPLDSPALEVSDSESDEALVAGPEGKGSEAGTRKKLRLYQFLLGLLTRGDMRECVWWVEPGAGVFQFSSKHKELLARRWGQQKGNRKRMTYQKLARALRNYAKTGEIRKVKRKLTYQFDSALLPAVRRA
ELF4, sequence (Q99607 whole entry): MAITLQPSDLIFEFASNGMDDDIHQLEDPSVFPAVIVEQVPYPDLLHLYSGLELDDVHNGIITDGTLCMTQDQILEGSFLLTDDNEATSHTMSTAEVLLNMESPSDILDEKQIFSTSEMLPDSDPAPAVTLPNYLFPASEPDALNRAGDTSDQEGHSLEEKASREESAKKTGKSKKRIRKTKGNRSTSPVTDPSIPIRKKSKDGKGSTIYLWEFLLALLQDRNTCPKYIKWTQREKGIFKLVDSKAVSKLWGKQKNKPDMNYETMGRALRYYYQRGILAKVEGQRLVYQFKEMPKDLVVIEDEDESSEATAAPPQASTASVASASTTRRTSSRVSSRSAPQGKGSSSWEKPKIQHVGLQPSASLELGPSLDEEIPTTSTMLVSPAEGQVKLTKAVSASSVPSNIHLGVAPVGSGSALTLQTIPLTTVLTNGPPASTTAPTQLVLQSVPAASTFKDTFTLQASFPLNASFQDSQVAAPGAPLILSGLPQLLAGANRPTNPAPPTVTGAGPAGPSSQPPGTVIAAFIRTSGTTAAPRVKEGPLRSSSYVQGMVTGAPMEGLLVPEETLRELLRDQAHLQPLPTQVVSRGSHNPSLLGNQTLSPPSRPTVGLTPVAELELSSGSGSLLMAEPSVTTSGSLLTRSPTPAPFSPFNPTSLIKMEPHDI
ELF1, sequence (P32519 whole entry): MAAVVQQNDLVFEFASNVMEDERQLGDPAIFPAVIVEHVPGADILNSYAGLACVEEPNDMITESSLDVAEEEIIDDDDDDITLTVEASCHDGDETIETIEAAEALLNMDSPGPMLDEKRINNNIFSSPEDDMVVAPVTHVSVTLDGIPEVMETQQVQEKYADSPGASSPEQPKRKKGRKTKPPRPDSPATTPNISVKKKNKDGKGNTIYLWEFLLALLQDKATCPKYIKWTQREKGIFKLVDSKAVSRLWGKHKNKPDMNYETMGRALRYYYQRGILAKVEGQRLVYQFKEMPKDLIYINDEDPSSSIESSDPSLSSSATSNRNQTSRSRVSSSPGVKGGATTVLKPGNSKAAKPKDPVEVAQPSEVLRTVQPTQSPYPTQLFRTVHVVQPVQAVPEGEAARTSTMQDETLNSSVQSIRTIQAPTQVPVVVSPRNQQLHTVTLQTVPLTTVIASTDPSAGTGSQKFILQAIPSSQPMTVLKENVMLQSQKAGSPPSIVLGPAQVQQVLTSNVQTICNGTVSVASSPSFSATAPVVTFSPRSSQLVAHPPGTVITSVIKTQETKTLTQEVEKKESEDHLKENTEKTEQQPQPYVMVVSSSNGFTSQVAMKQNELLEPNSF

Regarding GGGCTT, the binding signal with FLI1 is 1.31 fold enrichment (6-mer frequency, TF over GST control); with ELK1 it was 1.18 fold enrichment (6-mer frequency, TF over GST control); in the experiment with GABPA, 1.15 fold enrichment (6-mer frequency, TF over GST control); with ERG it was 1.21 fold enrichment (6-mer frequency, TF over GST control); in the experiment with ELF1, 1.19 fold enrichment (6-mer frequency, TF over GST control); with EHF, 1.24 fold enrichment (6-mer frequency, TF over GST control). In addition, the binding signal with SPI1 is 1.1 fold enrichment (6-mer frequency, TF over GST control); in the experiment with SPIB, 1.2 fold enrichment (6-mer frequency, TF over GST control); with ELK3, 1.41 fold enrichment (6-mer frequency, TF over GST control); with FEV it was 1.24 fold enrichment (6-mer frequency, TF over GST control); in the experiment with ETV5 it was 1.18 fold enrichment (6-mer frequency, TF over GST control); in the experiment with HSF1, 1.46 fold enrichment (6-mer frequency, TF over GST control). Besides, the binding signal in the experiment with SPIC was 1.11 fold enrichment (6-mer frequency, TF over GST control); in the experiment with ELF4, 1.08 fold enrichment (6-mer frequency, TF over GST control); with ELK4 it was 1.22 fold enrichment (6-mer frequency, TF over GST control); with ELF3, 1.17 fold enrichment (6-mer frequency, TF over GST control); with CRX it was 1.77 fold enrichment (6-mer frequency, TF over GST control); in the experiment with ETV1 it was 1.29 fold enrichment (6-mer frequency, TF over GST control).

(Values after paper PMC7862700, “An all-to-all approach to the identification of sequence-specific readers for epigenetic DNA modifications on cytosine”.)
